Experimental data from PubChem BioAssay (EPA / NIEHS).
Activity calls are given as the source filed them. Rule for the calls: active = hit-call score of the fitted dose curve at least 0.9, where 1 is the maximum; inactive = score below 0.9.

Read-out: Monokine induced gamma interferon (MIG), CXCL9 (gene 4283)
Test: BSK_SAg_MIG: BioMAP Diversity Plus: SAg Assay for Monokine induced gamma interferon (MIG) Biomarker Activity (AID 2283092)
Conditions: primary human HUVEC with PBMC; actives raise or lower the signal
Method: BSK_SAg is a cell-based, multiplexed-readout assay that uses umbilical vein endothelium and peripheral blood mononuclear cells, a human vascular primary cell co-culture, with measurements taken at 24 hours after chemical dosing in a 96-well plate.BSK_SAg_MIG is an assay component measured in the BSK_SAg assay. It measures MIG antibody related to regulation of gene expression using ELISA technology.Data from the assay component BSK_SAg_MIG was analyzed into 1 assay endpoint. This assay endpoint, BSK_SAg_MIG, was analyzed with bidirectional fitting relative to DMSO as the negative control and baseline of activity. Using a type of binding reporter, gain or loss-of-signal activity can be used to understand changes in the signaling as they relate to the gene CXCL9. Furthermore, this assay endpoint can be referred to as a primary readout, because this assay has produced multiple assay endpoints where this one serves a signaling function. To generalize the intended target to other relatable targets, this assay endpoint is annotated to the cytokine intended target family, where the subfamily is chemotactic factor.
The levels of cell surface (or secreted, indicated by the prefix "s") biomarker endpoints were measured by ELISA. Overt cytotoxicity to cells in confluent adherent cultures (all systems other than the BT system) was assessed by measuring total protein levels using sulforhodamine B (SRB) staining in parallel cultures at the time of biomarker measurements, indicated as SRB endpoints. For proliferation assays for adherent cell types, individual cell types are cultured at sub-confluence and relative cell numbers quantified by SRB staining at time points optimized for each system (48 h: 3C and CASM3C systems; 72 h: BT and HDF3CGF systems; 96 h: SAg system). SRB was performed by staining cells with 0.1% SRB after fixation with 10% TCA and reading wells at 560 nm.Viability and proliferation of PBMC (T cells) was quantified by Alamar Blue reduction for the SAg and BT systems. For PBMC viability (referred to as PBMC Cytotoxicity within the assay endpoint names), cells were plated (75,000/well in a 96-well plate) and then chemical samples added for 1 h before addition of activators, SEB and TSST-1 (20 ng/mL final concentration each). Cells were incubated for 90 h. Then, Alamar Blue (20 uL/well) (Invitrogen, Cat DAL1100) was added for 6 h, and the plates were read with a fluorescence microplate reader at 546/580 nm (excitation/emission). For PBMC proliferation, cells were plated and activated as above but incubated for only 16 h prior to addition of Alamar Blue. Plates were read after 6 h.

SMILES	outcome	AC50
CCNC(=O)NC(=O)C(C#N)=NOC	inactive	
CCOc1nc(C(Cl)(Cl)Cl)ns1	inactive	
COC(=O)NC(=S)Nc1ccccc1NC(=S)NC(=O)OC	inactive	
O=C1C2CC=CCC2C(=O)N1SC(Cl)(Cl)Cl (stereo not given)	inactive	
CCOc1nc(F)cc2nc(S(=O)(=O)Nc3c(Cl)cccc3Cl)nn12	inactive	
Cn1c(-c2ccccc2)cc(-c2ccccc2)[n+]1C	inactive	
CSC(=O)c1c(C(F)F)nc(C(F)(F)F)c(C(=O)SC)c1CC(C)C	inactive	
Cc1cnc(C2=NC(C)(C(C)C)C(=O)N2)c(C(=O)O)c1 (stereo not given)	inactive	
CC1(C)CON(Cc2ccccc2Cl)C1=O	inactive	
Cc1ccc(N=CN(C)C=Nc2ccc(C)cc2C)c(C)c1		30.7 µM (active)
Nc1c(Cl)c(Cl)nc(C(=O)O)c1Cl	inactive	
O=C(Nc1ccccc1-c1ccc(Cl)cc1)c1cccnc1Cl	inactive	
OC(c1ccc(Cl)cc1)(c1ccc(Cl)cc1)C(Cl)(Cl)Cl		34.4 µM (active)
CCOC(=O)C(C)OC(=O)c1cc(Oc2ccc(C(F)(F)F)cc2Cl)ccc1[N+](=O)[O-] (stereo not given)	inactive	
Cc1c(COC(=O)[C@@H]2[C@H](/C=C(\Cl)C(F)(F)F)C2(C)C)cccc1-c1ccccc1	inactive	
CC(C)=CC1C(C(=O)OCc2coc(Cc3ccccc3)c2)C1(C)C (stereo not given)	inactive	
CNC(=O)Oc1cccc2ccccc12	inactive	
COC(=O)N(C(=O)N1CO[C@@]2(C(=O)OC)Cc3cc(Cl)ccc3C2=N1)c1ccc(OC(F)(F)F)cc1	inactive	
COP(=S)(OC)SCn1nnc2ccccc2c1=O	inactive	
COP(=O)(OC)O/C(C)=C/C(=O)N(C)C	inactive	

SMILES	outcome	AC50
CS(=O)(=O)c1ccc(C(=O)C2C(=O)CCCC2=O)c([N+](=O)[O-])c1	inactive	
COC(=O)c1c(C(F)F)nc(C(F)(F)F)c(C2=NCCS2)c1CC(C)C	inactive	
CS(=O)(=O)c1cc(C(F)(F)F)ccc1C(=O)c1cnoc1C1CC1	inactive	
CCCN(CC)CC1COC2(CCC(C(C)(C)C)CC2)O1 (stereo not given)	inactive	
Nc1cnn(-c2ccccc2)c(=O)c1Cl	inactive	
CC(C)(C)C(=O)C(Oc1ccc(Cl)cc1)n1cncn1 (stereo not given)	inactive	
C=CCOC(=O)C(C)(C)OC(=O)c1cc(-n2c(=O)cc(C(F)(F)F)n(C)c2=O)ccc1Cl	inactive	
COc1ccc(-c2ccccc2)cc1NNC(=O)OC(C)C	inactive	
COCC(C)N(C(=O)CCl)c1c(C)csc1C (stereo not given)	inactive	
CC(C)C1(C)N=C(c2ncccc2C(=O)O)NC1=O (stereo not given)	inactive	
CC1(C)C(C(=O)OC(C#N)c2cccc(Oc3ccccc3)c2)C1(C)C (stereo not given)	inactive	
CN=C=S	inactive	
COC(=O)NS(=O)(=O)c1ccc(N)cc1	inactive	
CCC(C)n1c(=O)[nH]c(C)c(Br)c1=O (stereo not given)	inactive	
CCN(CC)C(=O)C(C)Oc1cccc2ccccc12 (stereo not given)	inactive	
Cc1nc(N(C)C)nc(OC(=O)N(C)C)c1C	inactive	
CCCCC(O)(Cn1cncn1)c1ccc(Cl)cc1Cl (stereo not given)	inactive	
CCOc1cc(C(C)(C)C)ccc1C1COC(c2c(F)cccc2F)=N1 (stereo not given)		36.1 µM (active)
CC(C)N1C(=O)N(c2ccccc2)CSC1=NC(C)(C)C		38.8 µM (active)
O=P(O)(O)CCCl	inactive	
